From the supplement of paper PMC10477191
± gives the standard deviation of the averaged measurements.

Each compound was assayed on Drosophila virilis antennal basiconic sensillum AB5 (assay: odor-evoked OSN spike response (post minus pre-stimulus); higher = stronger neuronal excitation). Conditions: odor dilution: 10^-4.
Experimental: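 Single sensillum recordings from antennal basiconic sensilla of D. virilis. A 500 ms pulse of odorant (10^-4 in mineral oil or DMSO) was delivered; the response is the change in spike frequency between the 1 s pre- and post-stimulus windows (spikes/s).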

SMILES | odor-evoked OSN spike response [spikes/s]
CCCCCOC(C)=O [pentyl acetate] | 65.7 ± 11
CC(=O)OC/C=C(\C)CCC=C(C)C [geranyl acetate] | 81 ± 11
COc1cccc(OC)c1O [Phenol, 2,6-dimethoxy- (powder)] | 54 ± 20
CC(=O)c1ccccc1 [Acetophenone] | 65.7 ± 8.1
COC(=O)c1ccccc1 [methyl benzoate] | 49.2 ± 8.7
